Hits are enriched below; roughly 0.83% of the tested compounds scored in any of these assays.
Menin MLL FP TR – displaces Texas Red mutant MLL peptide from human menin; O00255; Menin + Texas Red MLL mutant peptide, fluorescence polarization; Potency, µM (titrated, usually from 61.6 µM), for inactives: top-dose FP activity change, negative = inhibition, usual class: inhibitors; 0.23% of 270,000 active; AID 1768; active means well fitted inhibition curve with a large enough effect in the polarisation, with a control signal flat, not every such curve was filed as active; inconclusive means small, poorly fitted or top-dose-only effect, or effect the other way, or a change in a side signal; inactive means no such curve, though single readings can be large or run the other way; the % refers to the polarisation; further: potency means the concentration at half of the fitted maximal effect; % of control where 0% means no effect
Six1-Eya2 blk – inhibitors of human Six1/Eya2 interaction. Q15475+O00167. AlphaScreen GST-Six1/His-Eya2 binding, biochemical; stronger effect = lower value. activity change, % (concentration not given with the values). 0.56% of 360,000 active. AID 651725; further: on the % scale 0 is the no-effect control and ±100 the full control effect
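Homogeneous AlphaScreen proximity assay pairing GST-Six1 with His-tagged Eya2 (added as 5X mix: 250 nM and 500 nM) in 50 mM Tris pH 8.0, 300 mM NaCl, 1 mM TCEP. Glutathione donor and nickel acceptor beads; 1 h, 37 °C, dark.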
GLS inh – blocks human kidney-isoform glutaminase activity; GLS enzymatic activity, qHTS titration; Potency, µM (highest dose often 45.5 µM), without a hit: at the highest dose activity change, negative = inhibition, most hits filed as inhibitors; 0.21% of 410,000 active; active means well fitted inhibition curve with a large enough effect; inconclusive means small, poorly fitted or top-dose-only effect, or another doubt; inactive means no such curve, though single readings can be large or run the other way; further: potency means the concentration at half of the fitted maximal effect; on the % scale 0 is the no-effect control and ±100 the full control effect
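Compounds were pin-transferred onto hKGA, after which L-glutamine (1 mM solution) and a detection mix of glutamate oxidase, HRP and Amplex Red were added. Initial and 30 min RT fluorescence reads were collected.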
CtBP-E1A inh – blocks the CtBP interaction with E1A; AlphaScreen GST-E1A/His-CtBP binding, 1536-well; stronger effect = lower value; activity change, % (test concentration not listed); 0.49% of 340,000 active; AID 651724; further: on the % scale 0 is the no-effect control and ±100 the full control effect
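Protein mix (5X: 125 nM each GST-E1A, His-CtBP) was incubated with pinned compound 2 h at 37 deg C in dark, in 50 mM Tris pH 8.0 buffer with 300 mM NaCl. Glutathione donor and nickel acceptor beads followed; AlphaScreen signal read after 1 h.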
CXXC DNA block – MLL CXXC-DNA interaction inhibition; MLL-CXXC / FITC-HOXA9 DNA fluorescence polarization; AID 2662; Q03164; 0.037% of 290,000 active; Potency, µM (top dose mostly 115 µM), for the others: at the top dose activity change, negative = inhibition, hits mostly inhibitors; active means well fitted inhibition curve with a large enough effect in the polarisation, with a control signal flat, not every such curve was filed as active; inconclusive means small, poorly fitted or top-dose-only effect, or effect the other way, or a change in a side signal; inactive means no such curve, though single readings can be large or run the other way; the % refers to the polarisation; further: potency means the concentration at half of the fitted maximal effect
Target sequence (Q03164 whole entry, looked up): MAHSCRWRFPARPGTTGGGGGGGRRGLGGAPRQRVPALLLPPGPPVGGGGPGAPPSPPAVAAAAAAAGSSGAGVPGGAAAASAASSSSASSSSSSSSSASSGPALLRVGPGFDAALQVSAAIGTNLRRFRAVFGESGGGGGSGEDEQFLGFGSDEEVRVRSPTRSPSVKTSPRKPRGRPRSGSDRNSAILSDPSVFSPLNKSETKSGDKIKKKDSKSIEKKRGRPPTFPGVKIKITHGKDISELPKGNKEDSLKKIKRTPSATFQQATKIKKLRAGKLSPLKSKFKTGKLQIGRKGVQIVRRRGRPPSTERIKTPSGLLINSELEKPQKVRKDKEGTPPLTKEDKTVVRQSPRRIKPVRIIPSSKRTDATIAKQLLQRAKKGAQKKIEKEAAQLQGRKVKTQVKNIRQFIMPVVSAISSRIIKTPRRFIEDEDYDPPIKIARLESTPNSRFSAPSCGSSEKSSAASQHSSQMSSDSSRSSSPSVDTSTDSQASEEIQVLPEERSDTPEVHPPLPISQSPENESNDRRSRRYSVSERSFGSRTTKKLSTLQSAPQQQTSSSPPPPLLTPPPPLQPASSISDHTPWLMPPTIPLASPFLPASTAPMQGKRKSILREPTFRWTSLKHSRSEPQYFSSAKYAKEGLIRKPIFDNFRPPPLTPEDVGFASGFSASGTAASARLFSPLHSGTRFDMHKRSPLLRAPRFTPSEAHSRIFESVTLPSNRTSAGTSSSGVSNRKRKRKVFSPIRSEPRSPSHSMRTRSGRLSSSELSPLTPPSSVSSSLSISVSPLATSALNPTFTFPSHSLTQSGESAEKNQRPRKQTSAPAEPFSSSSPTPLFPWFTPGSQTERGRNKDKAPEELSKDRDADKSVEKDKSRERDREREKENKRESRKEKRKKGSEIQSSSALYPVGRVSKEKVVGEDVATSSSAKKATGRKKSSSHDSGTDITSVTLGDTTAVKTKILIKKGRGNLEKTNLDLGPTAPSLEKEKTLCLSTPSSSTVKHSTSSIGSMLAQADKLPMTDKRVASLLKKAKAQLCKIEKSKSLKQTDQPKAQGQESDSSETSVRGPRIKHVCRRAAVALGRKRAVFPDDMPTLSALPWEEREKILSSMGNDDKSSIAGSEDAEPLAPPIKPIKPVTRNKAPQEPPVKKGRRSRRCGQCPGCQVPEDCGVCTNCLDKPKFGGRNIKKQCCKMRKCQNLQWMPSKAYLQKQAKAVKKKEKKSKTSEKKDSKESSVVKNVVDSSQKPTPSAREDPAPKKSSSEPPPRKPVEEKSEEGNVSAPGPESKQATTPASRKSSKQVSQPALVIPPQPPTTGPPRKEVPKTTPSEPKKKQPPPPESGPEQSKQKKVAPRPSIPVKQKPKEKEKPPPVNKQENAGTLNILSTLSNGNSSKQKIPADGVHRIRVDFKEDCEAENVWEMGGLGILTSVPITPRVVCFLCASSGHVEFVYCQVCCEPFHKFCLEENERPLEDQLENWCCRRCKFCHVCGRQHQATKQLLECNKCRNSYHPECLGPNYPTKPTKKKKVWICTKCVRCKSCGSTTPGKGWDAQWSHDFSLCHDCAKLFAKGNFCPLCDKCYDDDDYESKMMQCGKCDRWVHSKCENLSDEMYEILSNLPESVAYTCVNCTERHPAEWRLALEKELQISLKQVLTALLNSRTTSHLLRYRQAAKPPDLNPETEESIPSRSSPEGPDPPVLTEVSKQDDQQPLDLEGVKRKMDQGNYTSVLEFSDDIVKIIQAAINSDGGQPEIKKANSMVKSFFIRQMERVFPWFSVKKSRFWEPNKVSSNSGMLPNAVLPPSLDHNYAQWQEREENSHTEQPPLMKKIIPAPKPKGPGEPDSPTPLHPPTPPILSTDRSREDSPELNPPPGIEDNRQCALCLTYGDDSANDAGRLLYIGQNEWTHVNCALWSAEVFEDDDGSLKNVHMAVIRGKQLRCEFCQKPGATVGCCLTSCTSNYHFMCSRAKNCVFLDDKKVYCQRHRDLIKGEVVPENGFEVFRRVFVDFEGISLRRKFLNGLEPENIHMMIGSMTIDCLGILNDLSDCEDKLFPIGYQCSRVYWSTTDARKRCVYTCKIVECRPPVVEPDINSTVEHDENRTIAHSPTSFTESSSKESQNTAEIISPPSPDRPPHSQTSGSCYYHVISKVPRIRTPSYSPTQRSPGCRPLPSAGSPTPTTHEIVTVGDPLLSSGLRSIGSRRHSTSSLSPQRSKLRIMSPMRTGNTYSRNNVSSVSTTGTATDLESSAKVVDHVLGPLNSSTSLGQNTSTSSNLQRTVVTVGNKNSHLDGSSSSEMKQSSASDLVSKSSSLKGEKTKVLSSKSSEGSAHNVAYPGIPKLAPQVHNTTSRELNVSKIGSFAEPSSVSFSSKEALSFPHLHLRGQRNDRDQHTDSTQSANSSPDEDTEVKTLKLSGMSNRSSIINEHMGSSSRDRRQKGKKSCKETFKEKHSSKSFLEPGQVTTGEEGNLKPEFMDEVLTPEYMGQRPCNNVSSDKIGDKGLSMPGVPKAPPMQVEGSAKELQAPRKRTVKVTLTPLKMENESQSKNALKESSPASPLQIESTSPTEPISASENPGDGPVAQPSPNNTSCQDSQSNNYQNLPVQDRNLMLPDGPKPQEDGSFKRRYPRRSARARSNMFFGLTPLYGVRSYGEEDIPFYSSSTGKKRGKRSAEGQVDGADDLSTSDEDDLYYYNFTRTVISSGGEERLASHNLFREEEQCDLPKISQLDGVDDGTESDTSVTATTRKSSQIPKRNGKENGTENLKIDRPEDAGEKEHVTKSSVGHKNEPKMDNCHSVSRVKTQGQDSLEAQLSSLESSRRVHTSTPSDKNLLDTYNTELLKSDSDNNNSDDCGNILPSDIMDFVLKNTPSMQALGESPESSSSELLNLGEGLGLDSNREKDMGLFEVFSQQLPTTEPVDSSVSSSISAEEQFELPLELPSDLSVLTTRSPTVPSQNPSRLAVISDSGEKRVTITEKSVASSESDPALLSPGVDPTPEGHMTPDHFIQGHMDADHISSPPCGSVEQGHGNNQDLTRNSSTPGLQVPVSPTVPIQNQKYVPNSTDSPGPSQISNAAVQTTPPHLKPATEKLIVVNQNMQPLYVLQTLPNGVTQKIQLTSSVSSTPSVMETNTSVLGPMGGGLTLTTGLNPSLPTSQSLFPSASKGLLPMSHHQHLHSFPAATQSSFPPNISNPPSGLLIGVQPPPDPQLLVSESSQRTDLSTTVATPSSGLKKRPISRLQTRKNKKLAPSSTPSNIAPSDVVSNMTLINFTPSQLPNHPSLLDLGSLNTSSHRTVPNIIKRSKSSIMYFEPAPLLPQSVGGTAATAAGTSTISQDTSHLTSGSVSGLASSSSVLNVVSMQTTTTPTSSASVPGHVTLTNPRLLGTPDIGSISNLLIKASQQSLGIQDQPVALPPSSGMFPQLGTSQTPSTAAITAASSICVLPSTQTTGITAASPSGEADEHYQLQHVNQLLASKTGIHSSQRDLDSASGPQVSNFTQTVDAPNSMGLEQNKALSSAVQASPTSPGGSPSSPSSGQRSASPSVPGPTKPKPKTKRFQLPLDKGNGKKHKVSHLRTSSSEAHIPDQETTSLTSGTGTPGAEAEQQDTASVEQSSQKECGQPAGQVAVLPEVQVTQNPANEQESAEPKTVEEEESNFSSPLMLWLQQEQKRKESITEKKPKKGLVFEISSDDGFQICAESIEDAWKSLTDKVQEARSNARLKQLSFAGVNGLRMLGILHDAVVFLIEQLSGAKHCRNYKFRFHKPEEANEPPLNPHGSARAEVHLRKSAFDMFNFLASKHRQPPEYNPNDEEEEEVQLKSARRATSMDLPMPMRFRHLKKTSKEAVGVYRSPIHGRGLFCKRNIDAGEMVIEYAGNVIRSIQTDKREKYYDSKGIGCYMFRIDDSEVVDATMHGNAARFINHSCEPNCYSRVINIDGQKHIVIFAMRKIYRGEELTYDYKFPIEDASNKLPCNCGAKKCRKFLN
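Purified MLL-CXXC (added from a 7 uM solution) was preincubated 5 min at ambient with pinned compounds in 50 mM Tris-HCl pH 7.5, 50 mM NaCl, 1 mM DTT, 0.05% BSA. Fluorescein-labeled HOX-A9 DNA (50 nM solution) followed, 30 min, then polarization read.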
Menin MLL FP FL – displaces fluorescein MLL peptide from human menin. Fluorescence polarization, fluorescein-MLL peptide displacement from menin. FP activity change, % at 61.4 µM. 290,000 tested, under 10 active. AID 1766; active means well fitted curve in the direction sought with a large enough effect in the polarisation, not every such curve was filed as active; inconclusive means small, poorly fitted or top-dose-only effect, or effect the other way, or a change in a side signal; inactive means no such curve, though single readings can be large or run the other way; the % refers to the polarisation; further: % of control where 0% means no effect
* hit, by the source's call; u = inconclusive; x = not tested or not shown; [ ] = remark or other dose. Unless noted, no stated cut-off is given here; in the data, active means activity change below about -65%; inconclusive means mostly about -30% to -63%; inactive means weaker than that.

SMILES | Menin MLL FP TR | Six1-Eya2 blk | GLS inh | CtBP-E1A inh | CXXC DNA block | Menin MLL FP FL
COc1cccc(/C=N/N2C(=O)CSC2=S)c1O | u | -90* | 21% | -13 | -3% | u
CC[C@H](Cc1c(I)cc(I)c(N)c1I)C(=O)O | 7%[24.8 µM] | x | -11%[20 µM] | x | -4%[51.4 µM] | 0[24.8 µM]
NC(=S)N/N=C\c1c2ccccc2cc2ccccc12 | 22% | -11 | 10% | -3 | 0% | 9
Cc1cc(=O)n2nc(N3CCC(C(=O)NCc4ccc(Cl)cc4)CC3)sc2n1 | x | -65* | 2% | x | 41% | x
NC1(C(=O)O)C[C@H](C(=O)O)[C@H](C(=O)O)C1 (some centres undefined) | -13%[24.8 µM] | x | x | x | x | 0
Cc1cccc(C(=S)N2CCOCC2)n1 | x | -2 | -4% | 1 | x | x
COc1cc(C(C)=O)ccc1OCCCN1CCC(c2noc3cc(F)ccc23)CC1 | x | x | 20% | x | x | x
O=C(Oc1ccc(OC(=O)c2ccco2)c(S(=O)(=O)c2ccc(Br)cc2)c1)c1ccco1 | 10µM* | -27 | 11% | -12 | 118% | -1
COC(=O)c1ccccc1NC(=O)CSc1nc2sc3c(c2c(=O)[nH]1)CCCC3 | x | x | -6% | x | x | x
Cc1ccc(-n2c(Cc3cccc4ccccc34)n[nH]c2=S)c(C)c1 | u | -1 | 10µM* | -13 | -17% | -7
Cc1ccccc1-c1noc(-c2ccc(NCc3cccnc3)c([N+](=O)[O-])c2)n1 | x | x | -10% | x | x | x
O=C1NC(c2ccccn2)Nc2sc3c(c21)CCC3 (centres undefined) | 1% | -80* | 11% | -77* | 9% | u
O=C(Cn1c(SCC(=O)Nc2ccc(F)cc2)nc2ccccc21)NCc1ccccc1Cl | x | x | -5% | x | x | x
O=C(CCC(=O)Nc1ccc(F)cc1)N/N=C/c1cc([N+](=O)[O-])ccc1O | 39% | u | u | -86* | -14% | 4
Oc1c(C(Nc2cccc(C(F)(F)F)c2)c2cccnc2)ccc2cccnc12 (centres undefined) | 12% | -82* | 0% | -86* | 0% | -2
COC[C@@H](c1ccc(C(F)(F)F)cc1)N1CCN(C2(C)CCN(C(=O)c3c(C)ncnc3C)CC2)C[C@@H]1C | x | x | -1% | x | x | x
Cc1c(C(=O)Oc2cccc3cccnc23)cccc1[N+](=O)[O-] | -13% | -88* | -5% | 2 | 0% | -2
CCc1ccc(NCc2cc3ccc(OC)cc3n(CC(=O)Nc3c(C)cc(C)cc3C)c2=O)cc1 | x | x | -10% | x | x | x
Cc1ccc(S(=O)(=O)Nc2cccc3cccnc23)cc1 | 5% | -71* | 3% | u | u | -2
COC(=O)c1ccc(Cn2c(SCc3ccc(F)cc3)nc3ccncc32)cc1 | x | x | 4% | x | x | x
O=C(N/N=C/c1cc(Cl)cc([N+](=O)[O-])c1O)c1ccccc1NS(=O)(=O)c1cccs1 | x | -77* | -10% | -1 | -13% | 17
C(#Cc1ccccc1)C[N+]1(CC#Cc2ccccc2)CCCC1 | -12% | 4 | 8% | 1 | -1% | 4
Oc1ccccc1/C=N/NC(=S)NCCc1ccccc1 | u | u | 19% | -65* | 1% | -2
COC(=O)C[C@@H]1O[C@H]1[C@H](C)[C@@H](OC)C(C)C | -4%[11.7 µM] | x | x | x | x | 2[11.7 µM]
Cc1ccc2nc(N3CCN(c4cccc(Cl)c4)CC3)c(-n3nc(C)cc3C)nc2c1 | x | x | -2% | x | x | x
SMILES | Menin MLL FP TR | Six1-Eya2 blk | GLS inh | CtBP-E1A inh | CXXC DNA block | Menin MLL FP FL
C[C@H]1C2=C3C(CC[C@H]4C(OCc5ccc(F)cc5C(F)(F)F)OC[C@](C)([C@@H]34)N(C(=O)OC(C)(C)C)C2)C2COC(=O)OCC21 (some centres undefined) | -15% | x | x | x | x | -1
Cc1[nH]c(=O)[nH]c(=O)c1/C=N/NC(=O)[C@H](C)N | x | -66* | -1% | -30 | 13% | -1
N#Cc1ccc(CSc2nnc(NC(=O)c3ccc4ncsc4c3)s2)cc1 | 39% | -5 | 4µM* | -2 | 4% | u
COc1ccc2o/c(=N/NC(=O)c3cccs3)c(C(N)=O)cc2c1 | 13% | u | 21% | -83* | 67% | u
Cc1cc(C)cc(NC(=O)c2ccc(CSc3nnnn3C)cc2)c1 | 5% | -6 | 2% | -13 | 7% | 1
O=C(CSc1nnc(-c2ccc(C(F)(F)F)cn2)o1)Nc1cccc(Cl)c1 | x | -71* | 7% | u | 5% | 0
Cc1c(Cl)cccc1-n1ncc(C(=O)N2CCc3ccccc3C2)c1C1CCN(C(=O)OC(C)(C)C)CC1 | x | x | -1% | x | x | x
Cc1c(N=NC2=C(O)CCCC2=O)c(=O)n(-c2ccccc2)n1C | 0% | -79* | 12% | -92* | -6% | -1
COc1cc2c(cc1OC)CN(C(=O)/C=C/c1cc(OC)c(OC)c(OC)c1)CC2 | 10µM* | -7 | -8% | -3 | u | 0
O=C(Oc1ccc(Br)cc1C(=S)N1CCOCC1)c1ccc([N+](=O)[O-])cc1[N+](=O)[O-] | 12% | -94* | 4% | u | 9% | 1
O=C(CN1CCN(c2ccc(O)cc2)CC1)N1CCc2ccccc21 | -25% | -12 | 8.9µM* | 14 | 1% | -3
CSc1nc(O)c(/C=C2\C=Nc3ccccc32)[nH]1 | u | -11 | 13% | -28 | 3% | 23
COC(=O)c1c(C)nc(C)c(C(=O)OC)c1-c1ccccc1[N+](=O)[O-] | 14% | x | x | x | x | 1
C/C(=N/NC(=O)CNC(=O)c1ccccn1)c1ccccc1 | 12% | 5 | -1% | x | 7% | 11
C/C(=N\Nc1cccc2cccnc12)c1ccccn1 | u | -15 | u | -5 | -4% | 2
O=C(CSc1ccc(-c2ccccn2)nn1)NCc1ccccc1 | 4% | -76* | 5% | u | -9% | 4
Cc1ccccc1C(=O)NNC(=S)NC(=O)c1ccccc1 | -1% | -4 | 33% | -3 | 12% | 0

Bioassay records from PubChem.
